For part of these data: Results with a measured potency or affinity are listed apart. Active and inactive are the calls of the source. No rule for the calls is given here.
Target: Plasmodium falciparum protein kinase 6 (PK6, PF3D7_1337100) (UniProt Q8IDW1)
Assay: PfPK6 kinase inhibitors, biochemical, TCAMS library (AID 1159586)
Conditions: recombinant PfPK6, Kinase-Glo ATP depletion luminescence

Sequence of Plasmodium falciparum protein kinase 6 (PK6, PF3D7_1337100) (Q8IDW1 1-305): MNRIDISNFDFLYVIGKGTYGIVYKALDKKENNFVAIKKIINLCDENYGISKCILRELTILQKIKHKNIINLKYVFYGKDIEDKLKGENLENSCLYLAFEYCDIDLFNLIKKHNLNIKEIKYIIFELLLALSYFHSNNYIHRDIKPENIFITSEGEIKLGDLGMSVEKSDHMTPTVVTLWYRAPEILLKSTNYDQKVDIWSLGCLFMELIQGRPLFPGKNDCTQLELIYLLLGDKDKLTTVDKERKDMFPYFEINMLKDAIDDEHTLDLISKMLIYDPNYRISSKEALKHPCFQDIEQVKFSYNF

outcome, inactive:
COc1cc(NC(=O)NC(CCN2CCC3(CCc4ccccc43)CC2)c2ccc(Cl)c(Cl)c2)cc(OC)c1OC (centres undefined)
Nc1nc(N)c2c(ccc3c2ccn3Cc2ccc(-c3ccccc3)cc2)n1
COc1ccc(-c2ccc(NC(=O)c3ccc(F)cc3)cc2)cc1CNC(C)C
O=c1cc(NCCCNCc2cc3ccc(Br)cc3s2)[nH]c2ccccc12
O=C(NCC1CCC(C(=O)NCc2cccc(C(F)(F)F)c2)CC1)c1ccc(O)c(-c2ccc(Cl)c(Cl)c2)c1 (centres undefined)
COc1ccc(-c2cc(-c3nc4ccc(CN)cc4[nH]3)c(=O)n(C)c2)cc1OC
CCCC(CCC)n1ccc2c3c(N)nc(N)nc3ccc21
CC(C)(C)c1ccc(NC(=O)c2ccc(CN3CCCN(Cc4ccsc4)CC3)cc2)cc1
CN(C)Cc1cccc(CNC(=O)c2sccc2OCc2ccc(Cl)cc2)c1
COc1cccc(NC(=O)c2nc(N3CCN(c4ccncc4)CC3)ccc2Cl)c1
O=C(Nc1cccc(-c2cccc(-c3nc4ccc(C(F)(F)F)cc4[nH]3)c2)c1)Nc1ccc(F)c(F)c1F
COc1cc2nc(N3CCC(c4ccccc4)CC3)nc(NCc3ccc(=O)[nH]c3)c2cc1OC
Cc1cc(=O)c(-c2ccc(Oc3cccc(Cl)c3)cc2)c(C)[nH]1

Target: Protein kinase 7 (PK7), Plasmodium falciparum 3D7 (PF3D7_0213400) (UniProt Q7YTF7)
Assay: inhibition of Plasmodium PK7 catalytic activity – biochemical, TCAMS antimalarial set, Kinase-Glo luminescence (AID 1159587)
Conditions: recombinant PfPK7, Kinase-Glo ATP depletion luminescence

Sequence of Protein kinase 7 (PK7), Plasmodium falciparum 3D7 (PF3D7_0213400) (Q7YTF7 1-343): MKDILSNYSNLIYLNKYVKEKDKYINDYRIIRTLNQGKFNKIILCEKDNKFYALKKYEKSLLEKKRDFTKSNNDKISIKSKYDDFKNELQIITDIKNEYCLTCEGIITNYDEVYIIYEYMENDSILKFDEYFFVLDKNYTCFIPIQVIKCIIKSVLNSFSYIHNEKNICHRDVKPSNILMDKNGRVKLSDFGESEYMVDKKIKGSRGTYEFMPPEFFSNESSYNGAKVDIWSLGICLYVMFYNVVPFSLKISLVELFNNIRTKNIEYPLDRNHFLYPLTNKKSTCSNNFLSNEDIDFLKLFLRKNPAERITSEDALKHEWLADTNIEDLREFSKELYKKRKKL

outcome, inactive:
O=C(Nc1nc2cc(S(=O)(=O)NCCc3ccc(F)cc3)ccc2n1CCCn1ccnc1)c1ccc(Cl)cc1
Cc1[nH]c(C)c(C(F)(F)F)c(=O)c1-c1ccc(Oc2ccc(OC(F)(F)F)cc2)cc1
COc1ccc(CNCc2cccc(-c3cccc(-c4nc5c(C)cccc5[nH]4)c3)c2)cc1
CC(C)(C)c1ccc(C(=O)NC2CCC(CCN3CCc4ccc(S(C)(=O)=O)cc4CC3)CC2)cc1C(F)(F)F (centres undefined)
CCCCCCc1cc(Oc2c(I)cc(C[C@H](N)C(=O)O)cc2I)ccc1O
CN(C)Cc1cccc(-c2ccc3ccnc(N)c3c2)c1
CN1CCN(CCc2ccc3nc(-c4csc(Cc5cc(Cl)ccc5OCc5ccccc5)n4)[nH]c3c2)CC1
COc1ccc(C=NNc2ccnc3cc(F)c(C)cc23)c2ccccc12
Cc1nc(N)nc(N)c1OCc1cccc2c1ccc1ccccc12
Cc1nc(Nc2ccc(F)cc2)nc(N2CCc3cc(O)ccc3C2C)c1C (centres undefined)
CNc1ccc(CNCc2ccc(-c3ccc(-c4nc5ccc(C(F)(F)F)cc5[nH]4)s3)cc2)cc1
NCc1ccc(CNCc2cccc(-c3ccc(-c4nc5ccccc5[nH]4)cc3)c2)cc1
CCN(CC)Cc1ccc2c(=O)cc(CCc3cccc(F)c3F)n(CC(=O)N(Cc3ccc(-c4ccc(C(F)(F)F)cc4)cc3)C(C)C)c2c1
O=C(/C=C/c1ccc(Cl)c(Cl)c1)NCCCCCCN1CCN(C(=O)Nc2ccc(C(F)(F)F)cc2)CC1
Cc1[nH]c(C)c(-c2ccc(C(=O)c3ccccc3)cc2)c(=O)c1Br
Cc1cnc(C(=O)Nc2ccc(-c3cccc(-c4nc5ccccc5[nH]4)c3)cc2)cn1
FC(F)(F)c1ccc2nc(-c3ccc(-c4cccc(CN5CCN(c6ccncc6)CC5)c4)cc3)[nH]c2c1
O=C(c1cccs1)N(Cc1cccc(-c2ccc(CNCCc3ccccc3)cc2)c1)C1CCN(Cc2ccccc2)CC1
CCN(CC)CCN(Cc1ccc(-c2ccc(C(F)(F)F)cc2)cc1)C(=O)c1c[nH]c2ccc(Br)cc12
Cc1ccc(S(=O)(=O)NC2=NC(C)(C)N(OCc3ccc(Cl)c(Cl)c3)C(N)=N2)cc1
COc1ccc(NC(=O)Nc2nc3ccccc3s2)cc1N1CCN(C)CC1
CCN1CCC(N(Cc2ccc(-c3ccc(C(F)(F)F)s3)cc2)C(=O)Cn2c(CCc3cccc(F)c3F)nc(=O)c3ccccc32)CC1
CC(C)c1cc(C(=O)N[C@@H](Cc2ccccc2)[C@H](O)CNC2CCCCC2)cc(N2CCCC2=O)c1
Cc1ccc(NC(=O)c2ccc3nccnc3c2)cc1OC1CCN(Cc2ccc(F)cc2)CC1
CC(=O)Nc1ccc(CCNC(C)Cc2ccc(C(=O)Nc3ccc(CC(C)NCCc4cccc(Cl)c4)cc3)cc2)cc1 (centres undefined)
CN(C)Cc1cccc(-c2ccc(NC(=O)c3ccc4c(=O)n(CCN5CCCCC5)cnc4c3)cc2)c1
